Data from the supplement of paper PMC11417369.
± gives the standard deviation of the averaged measurements. Whole data set: some 25,000 sequences, median “ln(normalized median fluorescence intensity)” near 8.6, cut for the highest 2% near 10. The sample holds the highest values, similar sequences and a random draw of the others, so the mix is not that of the screen.

These sequences were tested on PfAP2-EXP AP2 domain (GST-tagged) (assay: gcPBM binding intensity (ln(normalized median fluorescence intensity)); higher = stronger DNA binding).
How it was run: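 Probes on an Agilent 4 × 180k array were primer-extended, double-stranded and 36 bp long, taken from intergenic genomic regions, with negative controls added. GST-tagged P. falciparum DNA-binding domains from E. coli, about 25 μg on average, were applied to the array for 1 h in 1× PBS containing 1% milk, 0.2 mg/ml BSA, 0.5% salmon testes DNA and 0.03% Triton X-100. Binding intensity, obtained after Alexa488 anti-GST antibody detection and a 488 nm scan, is the highest Masliner-normalised natural-log median intensity across replicate spots of either probe orientation.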

Sequence | gcPBM binding intensity (ln)
TCTTTCTTATATTTATATAATTATATTTATTTTATA [GTGCAC_negctrl_site300] | 8.74 ± 0.38
TGTATAAATATAATCACACATATATATATATATATA [CACACA_site4365] | 10.3 ± 0.73
TGTATATTTGTTGTTACACACATATATTTTTTTTTT [CACACA_site128] | 8.53 ± 0.3
TGCTTTTATTTCTTCACACATATGTAAAAAAAAGAA [CACACA_site5906] | 8.76 ± 0.42
AAAAAATGATAATATACACACTTATGGGAGAGCGCA [CACACA_site5398] | 8.275 ± 0.078
ATATATATATATATATATATATATATATATAAGTGG [XGTACX_negctrl_site90] | 9.94 ± 0.35
TAAGAAAAATATATATGTACACATATATATATATAT [XGTACX_site8542] | 9.97 ± 0.57
TTTATGAAACAGTGCACACATAAAAATAAATACATA [CACACA_site5631] | 9.175 ± 0.035
TAATATCATTTATGTAGTACTATAACAAGAACTATA [XGTACX_site3618] | 8.33 ± 0.35
AAGAAAAACTTATATATATATATATATATATATATA [TGCATGCA_negctrl_site466] | 10.3 ± 0.29
CACACCCACAAAAACACACACAAAGGTGTTCTTATA [CACACA_site1293] | 9.43 ± 0.64
ATTATATATACATATACACACATACGTACATACATA [CACACA_site9194] | 8.8 ± 0.4
ATATGTGTTAAAAATGCACACAAAAAAATATACATA [CACACA_site7988] | 8.69 ± 0.49
AAGTACCATATAGGCACACATATATATATATATATA [CACACA_site3282] | 10.2 ± 0.34
TAATTAAAATCATATACACACCCATATATATATATA [CACACA_site8524] | 10 ± 0.25
CATTATAAGAAACACACACACATATATATATATATA [CACACA_site1051] | 10.2 ± 0.47
CTTAAAAAAATATATTGTACATATATATATACAACT [XGTACX_site1281] | 8.33 ± 0.3
ATATATATATATATATGTACTTATTTATTTATTTAT [XGTACX_site4645] | 10.2 ± 0.51
AAAAAAAGAAATAATAAAAAATATATATATATATAT [GTGCAC_negctrl_site702] | 10.1 ± 0.44
ACCTGTAAAAATGTTTATATATATATATATATATAT [CACACA_negctrl_site1500] | 10.3 ± 0.37
TTTTGTTTGTTCGTGACTACATTATGTTGTAAATAC [CACACA_negctrl_site604] | 8.78 ± 0.38

Sequence | gcPBM binding intensity (ln)
GTTATATATATATATATATATATATATATTTTTTTT [GTGCAC_negctrl_site597] | 8.84 ± 0.15
AAAAAAAAAAAAAAATGTACATATATATAAATATAT [XGTACX_site6768] | 8.34 ± 0.4
TAAGAAAATATTTATGTATGCATGTCCTAATATTTC [TGCATGCA_site295] | 8.44 ± 0.3
TATTTCATATGAAGAAGTACTATTAATAATTTCCTT [XGTACX_site6587] | 8.3 ± 0.28
TGTTATATATGTAATTGTACACTTATACAAAATTAT [XGTACX_site6350] | 8.52 ± 0.22
TTTTTTATTAAATATATATAATAATAATAATTTGTA [CACACA_negctrl_site1719] | 7.9 ± 0.37
ATTTTTTTCTTAGGAGTGCACTTATATTTATTTTAT | 9.12 ± 0.11
ATCTATATAATATATACACACAAATATACAAAAAAA [CACACA_site1013] | 8.64 ± 0.56
TTTATATTTATATATACACACATATACATCCTATTT [CACACA_site3079] | 8.54 ± 0.31
AAATTAATAAGTCACACACACATATATAATATATAT [CACACA_site799] | 8.54 ± 0.36
TAATATTATTTTTCAGTGCAATATAACCTTAGAATT [GTGCAC_site9417] | 8.38 ± 0.32
ATGATGTGCAAGAGTAGTACACAATTTTGGGTTTAT [XGTACX_site501] | 8.76 ± 0.39
ACAATAAAATATGGCACACATATATATATATATTTA [CACACA_site3] | 8.43 ± 0.34
TATGTATATATATATATATATATATATATATATATA [TGCATGCA_negctrl_site491] | 10.1 ± 0.66
TAATTATTTTCGGTACGTACTAATGTATATATAATT [XGTACX_site3895] | 8.67 ± 0.42
ATATTTGCCCAAGATAGTACATATATATATATATAT [XGTACX_site7756] | 10.2 ± 0.24
CACTTAACACAAGAGTGTACACATATATATATATAT [XGTACX_site686] | 10.1 ± 0.53
AAAATATATATAAATGCATGCATAATGAAATATATA [TGCATGCA_site39] | 9.95 ± 0.21
CACCCACTAATAAACACACACATATATATATATATA [CACACA_site389] | 10.2 ± 0.35
CAAACCCACCAACACACACACACAAAAATGATTAAA [CACACA_site2432] | 8.49 ± 0.68
ATAAAATAAAATTGGTGTACTTTTGATAAAATAAAA [XGTACX_site4264] | 8.24 ± 0.28

Sequence | gcPBM binding intensity (ln)
AAAAGGAACAGACACACACACATATATATATATATA [CACACA_site3587] | 10.3 ± 0.25
TAATTAATAATAATATGTACATATTAATATATTATT [XGTACX_site6900] | 8.29 ± 0.24
ATAAAAAGCTAAAAAGTGCAAAAAGTAAATATTTAA | 9 ± 0.44
TTATTTTCCCTTTGTGCATGCAGTTTACTTTTTGTG [TGCATGCA_site993] | 10.4 ± 0.64
TATATATATATATACACACACACACCGATATATATA [CACACA_site8813] | 10.3 ± 0.41
TTTTAAAGCATATCATATAAAGAACATGACATAGGA [CACACA_negctrl_site630] | 8.61 ± 0.33
TATACATATTTGTATTGTACATAAACTAAATCTTCA [XGTACX_site610] | 8.21 ± 0.36
TATATATATATATATGCACACATTTATACAATTTTA [CACACA_site2986] | 10.2 ± 0.3
ATATATTTCATTTTTGTACACACAACGTTGGAGGGT [CACACA_site8999] | 8.84 ± 0.39
TACTATTTAAAATATGAACACACATTATTTGTTTTA [CACACA_site8870] | 8.13 ± 0.3
AAATATTTTTTAATTGTTCACTTGGTGGATCATTAA [CACACA_negctrl_site922] | 8.28 ± 0.28
TATAAAATGTAATCTGAACACACATATTTTTTTAAT [CACACA_site8521] | 8.11 ± 0.37
TAATATTGACTATATACACACATATATATATATATA [CACACA_site575] | 10.2 ± 0.28
ATAAAAACATAAAAATGTACATATATATATATATAT [XGTACX_site7165] | 10.1 ± 0.25
TATGAATGGTTAAGTACACACATATTAATATATGTA [CACACA_site3490] | 8.49 ± 0.45
TTTTTATTTATATATATATATATATATTATATATAA [CACACA_negctrl_site1654] | 8.34 ± 0.36
TACAAGCCCAATTCAAGTACATATATATATATATAT [XGTACX_site5569] | 10.2 ± 0.44
AATATTTTATTTTGGGTGCAAAAGAATATTATTTCA | 8.34 ± 0.071
AAATAATTTACTTAATGTACATATATATATATATAT [XGTACX_site8594] | 10.59 ± 0.092
